The source of these data is PubChem BioAssay.

The subject of experiment [1] is Human papillomavirus type 1a protein E7 (residues 44-93). Briefly: small molecules binding HPV E7 44-93 – biochemical, small-molecule microarray, residues 44-93, 635 nm fluorescence, primary screen (AID 1108).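 Further: E7 fragment applied at 1 µg/mL in TBST for 1 h at 4 C; score combines spot fluorescence with its signal to noise ratio.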 To be noted: fluorescence 635 nm, higher = more signal.
Experiment [2] can be described thus: hepatitis C replication reporter changes, two-sided – Huh7 cells, luciferase reporter, HCV replication inhibitor project, primary screen (AID 1109).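 Further: huh7 hepatoma cells harbouring a luciferase neomycin HCV replicon reporter; luciferase luminescence as measure of HCV replicon replication; test concentration not given here.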 As to conditions: Huh7 HCV replicon luciferase reporter, 48 h; higher = more signal. For orientation: In a reporter assay the amount or activity of a reporter protein is the signal.
Experiment [3] addresses Left-right determination factor 2 (Homo sapiens) (UniProt O00292). Nature of the experiment: small molecules binding LEFTY2 protein – biochemical, small-molecule microarray, 635 nm fluorescence scan, primary screen (AID 1110). To be noted: higher = more signal.
Experiment [4] deals with Calmodulin-1 (Homo sapiens) (UniProt P0DP23). Briefly: small molecules binding calmodulin-1 with EGTA – biochemical, small-molecule microarray, Cy5-labelled CALM1, profiling panel (AID 1111).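 Further: labelled calmodulin applied in Tris saline Tween buffer holding calcium plus EGTA and DTT.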 As to conditions: Cy5-CALM1 binding fluorescence, higher = more signal.
Experiment [5] shares this target. Nature of the experiment: small molecules binding Ca-loaded calmodulin-1 – biochemical, small-molecule microarray, Cy5-labelled CALM1, plus calcium, artefact control for SMM control-protein annotation, profiling panel (AID 1112).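 Further: score merges spot fluorescence with signal to noise from triplicate slides.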 As to conditions: Cy5-CALM1 binding fluorescence, higher = more signal.
The nature of experiment [6]: probe aWnt5a binding to arrayed compounds – biochemical, biotinylated probe, 635/667 nm fluorescence, primary screen (AID 1113).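 Further: score merges 667 nm fluorescence intensity with signal-to-noise per printed feature.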 To be noted: small-molecule microarray, higher = more signal.
Experiment [7] can be described thus: probe aShh binding to arrayed compounds – biochemical, biotinylated probe, 635/667 nm fluorescence, primary screen (AID 1114).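 Further: probe is biotin-labelled aShh protein from a stem cell growth factor screen; measures binding of labelled protein to compounds printed on the slide; score merges feature fluorescence at 667 nm with signal-to-noise.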 As to conditions: small-molecule microarray, higher = more signal.
Experiment [8] is described as follows: probe aNog binding to arrayed compounds – biochemical, biotinylated probe, 635/667 nm fluorescence, primary screen (AID 1115).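 Further: probe is biotinylated aNog protein used at 0.15 µg/mL for 1 h at 4 C; z-score combines 667 nm fluorescence of each spot with its signal to noise.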 As to conditions: small-molecule microarray, higher = more signal.
Experiment [9] concerns the target Torsin-1A-interacting protein 1 (Homo sapiens) (UniProt Q5JTV8). Nature of the experiment: compound microarray binding of lysate hLAP1 – cell lysate, small-molecule microarray, COS7 lysate, 635/667 nm fluorescence, primary screen (AID 1116). To be noted: 635 nm fluorescence, higher = more signal.
Experiment [10] has as its target Alpha-bungarotoxin (Bungarus multicinctus) (UniProt P60615). Nature of the experiment: compounds binding labelled alpha-BTX control protein – biochemical, small-molecule microarray, Alexa647 label, 635/667 nm fluorescence, artefact control for SMM control protein annotation, profiling panel (AID 1117). To be noted: alpha-BTX-A647 binding fluorescence, higher = more signal.

Sequence of Alpha-bungarotoxin (Bungarus multicinctus) (P60615 whole entry, looked up): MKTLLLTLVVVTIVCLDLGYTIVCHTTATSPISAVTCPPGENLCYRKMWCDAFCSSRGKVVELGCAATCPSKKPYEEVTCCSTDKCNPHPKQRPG
Sequence of Left-right determination factor 2 (Homo sapiens) (O00292 whole entry, looked up): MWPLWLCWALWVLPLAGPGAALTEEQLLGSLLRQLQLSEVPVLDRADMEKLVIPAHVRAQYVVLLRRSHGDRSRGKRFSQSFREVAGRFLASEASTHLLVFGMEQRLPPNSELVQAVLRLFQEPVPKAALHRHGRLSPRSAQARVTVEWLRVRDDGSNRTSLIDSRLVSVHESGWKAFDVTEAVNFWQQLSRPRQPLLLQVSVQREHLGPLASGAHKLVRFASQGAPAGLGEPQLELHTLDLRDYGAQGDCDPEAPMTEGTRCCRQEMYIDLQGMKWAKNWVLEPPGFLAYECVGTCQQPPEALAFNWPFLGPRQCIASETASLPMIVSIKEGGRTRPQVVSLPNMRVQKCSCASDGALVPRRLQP
Sequence of Torsin-1A-interacting protein 1 (Homo sapiens) (Q5JTV8 whole entry, looked up): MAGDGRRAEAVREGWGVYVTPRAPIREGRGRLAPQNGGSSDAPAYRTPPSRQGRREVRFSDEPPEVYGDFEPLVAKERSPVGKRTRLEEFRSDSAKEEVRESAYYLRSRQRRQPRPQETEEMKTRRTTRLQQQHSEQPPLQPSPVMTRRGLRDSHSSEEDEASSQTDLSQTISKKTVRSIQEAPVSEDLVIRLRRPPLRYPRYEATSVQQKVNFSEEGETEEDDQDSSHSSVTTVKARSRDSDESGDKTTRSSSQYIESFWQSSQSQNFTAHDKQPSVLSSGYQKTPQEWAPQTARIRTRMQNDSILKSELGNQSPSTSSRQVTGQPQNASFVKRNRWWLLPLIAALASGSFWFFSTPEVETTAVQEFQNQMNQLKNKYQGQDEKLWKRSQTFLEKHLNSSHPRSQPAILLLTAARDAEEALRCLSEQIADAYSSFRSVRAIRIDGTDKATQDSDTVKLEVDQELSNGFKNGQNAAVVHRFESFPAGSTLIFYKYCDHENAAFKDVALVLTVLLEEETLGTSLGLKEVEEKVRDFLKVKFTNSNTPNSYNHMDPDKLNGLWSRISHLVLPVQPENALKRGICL

With `CCN1C(=O)[C@H]2[C@H]3[C@H](O)[C@H](O)CC(=NO[C@@H]4O[C@H](CO)[C@@H](O)[C@H](O)[C@H]4O)[C@H]3CC[C@H]2C1=O`, the composite z-score was 0.442 in experiment [1]; 0.486 in experiment [3]; -0.354 in [4]; -1.04 in experiment [5]; -0.0529 in experiment [6]; 0.204 in experiment [7]. Also, the composite z-score was 0.117 in experiment [8], 0.196 in [9] and 0.497 in experiment [10]. The molecule further gave a z-score in experiment [2] of 1.2.
Consider `C[C@H]1CC[C@@H](C(=O)O)N[C@@H]1c1cccc(N2CCCC2=O)c1`, for which the composite z-score was 0.4 in [1]; 0.263 in experiment [3]; -0.438 in experiment [4]; -0.55 in experiment [5]; -0.178 in [6]; -0.2 in [7]. Also, the values for the composite z-score in experiment [8], in [9] and in [10] were -0.181, 0.0221 and 0.197, respectively. The same molecule registered a z-score in [2] of 1.09.
For the molecule `CO[C@@H]1COC(=O)[C@H](CCSC)NC(=O)CC=C[C@@H](C)COC(=O)[C@@H]2CCCN2C(=O)CC=C[C@H]1C`, the composite z-score in [1] is -0.427; in experiment [3], 0.857; in [4] it was -0.776; in experiment [5], -1.36; in experiment [6], -0.0276; in experiment [7] it was 0.0278. Besides, the composite z-score in [8] is -0.036; in experiment [9] it was 0.771; in [10], -0.245. Moreover, the z-score in [2] is -0.522.
Regarding `COC(=O)[C@H](C)NC(=O)CCC1CC(OC(=O)NCc2cccc3ccccc23)CC2(CCCC(COC(=O)NCCCN3CCCC3=O)O2)O1` (stereo not given in full), the composite z-score in experiment [1] was 1.28; in experiment [3], 0.943; in experiment [4] it was 0.895; in [5], 0.0029; in experiment [6] it was -0.124; in [7], -0.455. The composite z-score in experiment [8] is -0.436; in experiment [9], 0.919; in experiment [10], 0.39. Moreover, the z-score in experiment [2] was -0.0695.
With `CCOC(=O)[C@H](Cc1ccccc1)NC(=O)CCC1CC(OC(=O)NCc2ccc3c(c2)OCO3)CC2(CCCC(COC(=O)NCCOc3ccccc3)O2)O1` (stereo not given in full), the composite z-score is 1.24 in [1]; 0.753 in experiment [3]; 0.505 in experiment [4]; -0.166 in [5]; -0.15 in experiment [6]; -0.223 in experiment [7]. Also, the composite z-score was -0.0047 in experiment [8], 0.301 in [9] and 0.495 in experiment [10]. Further, the z-score in [2] was -0.682.
Take `CCOC(=O)[C@H](Cc1ccccc1)NC(=O)CCC1CC(OC(=O)NCc2cccc3ccccc23)CC2(CCCC(COC(=O)NCCc3ccc(Cl)cc3)O2)O1` (stereo not given in full): the composite z-score in [1] is 1.02; in experiment [3], 0.366; in experiment [4] it was 1.14; in experiment [5], -0.369; in experiment [6], -0.0738; in [7], -0.153. Besides, the composite z-score turned out to be 0.793 in experiment [8], 0.289 in [9] and 0.429 in [10]. For the same molecule, the z-score in [2] stood at 0.246.
Turning to `CC(=O)OC[C@H]1O[C@@H](ON=C(C)C)[C@H](OC(C)=O)[C@@H](OC(C)=O)[C@@H]1OC(C)=O`, the composite z-score in [1] is -2.02; in [3], 0.207; in experiment [4], -0.862; in experiment [5], -0.678; in experiment [6], -0.0459; in experiment [7] it was -0.13. Also, the composite z-score was -0.345 in [8], -0.958 in experiment [9] and -1.3 in experiment [10]. Moreover, in [2], the z-score was -0.563.
Take `CC(C)=CCCC(C)=CCON=C1C[C@@H](O)[C@@H](O)[C@@H]2[C@@H]3C(=O)N([C@@H](C)c4ccccc4)C(=O)[C@@H]3CC[C@@H]12`: the composite z-score in experiment [1] is 0.257; in experiment [3], 0.898; in [4], -0.544; in experiment [5], -0.406; in experiment [6], -0.012; in [7] it was -0.289. In addition, the composite z-score in experiment [8] is -0.247; in [9], 0.222; in [10] it was 0.551. Moreover, the z-score in [2] is 0.0308.
Consider `COc1ccc(COC(=O)NN=C2C[C@@H](O)[C@@H](O)[C@@H]3[C@@H]4C(=O)N(c5cccc(Oc6ccccc6)c5)C(=O)[C@@H]4CC[C@H]23)cc1`, for which the composite z-score was -0.0321 in experiment [1]; -0.35 in experiment [3]; 0.0317 in [4]; 0.176 in experiment [5]; -0.215 in experiment [6]; -0.2 in experiment [7]. Besides, the composite z-score in experiment [8] is -0.336; in [9], 0.215; in experiment [10], 0.971. In experiment [2], the z-score is -1.46.
Turning to `CCOC(=O)[C@H](Cc1ccccc1)NC(=O)CCC1CC(OC(=O)NCc2cccc3ccccc23)CC2(CCCC(COC(=O)NCC3CCCCC3)O2)O1` (stereo not given in full), the composite z-score was 1.33 in [1]; 0.643 in experiment [3]; 0.297 in [4]; -0.525 in [5]; -0.0445 in experiment [6]; 0.0596 in experiment [7]. For the same molecule, the composite z-score in experiment [8] is -0.142; in [9], 0.128; in [10] it was 0.746. Besides, in [2], the z-score is -1.48.
For the molecule `CC(C)(C)N1C(=O)[C@H]2[C@H]3[C@H](O)[C@H](O)CC(=NNC(=O)OCc4ccccc4)[C@H]3CC[C@H]2C1=O`, the composite z-score was 0.978 in [1]; 0.613 in [3]; -0.0736 in experiment [4]; -0.313 in experiment [5]; -0.107 in experiment [6]; 0.0141 in experiment [7]. For the same molecule, the composite z-score in [8] was determined as 0.0516; in [9] it was 0.522; in [10] it was 0.613. In addition, the z-score in [2] was -1.9.
With `CC(=O)OC[C@H]1O[C@H](CC=NOC(C)CN2CCCc3nc(C)c(C)cc32)C=C[C@@H]1OC(C)=O` (stereo not given in full), the composite z-score was 0.838 in experiment [1]; 0.833 in [3]; -0.651 in experiment [4]; -1.2 in experiment [5]; 0.027 in [6]; 0.261 in experiment [7]. Moreover, the composite z-score in [8] is 0.134; in experiment [9] it was 1; in experiment [10], -0.0213. In experiment [2], the z-score was -0.475.
For the molecule `CC(=O)OC[C@H]1O[C@H](CC=NOCC[C@@H]2C=C[C@H](OC(C)=O)[C@@H](COC(C)=O)O2)C=C[C@@H]1OC(C)=O`, the composite z-score is 1.02 in [1]; 0.888 in [3]; -0.981 in [4]; -0.171 in [5]; -0.001 in experiment [6]; -0.0904 in [7]. Further, the composite z-score was -0.216 in experiment [8], -0.0873 in experiment [9] and 0.408 in [10]. Moreover, the z-score in [2] was 0.111.
Consider `CCc1cc2c(nc1CC)CCN(CCC(C)=NO[C@@H]1O[C@H](COC(C)=O)[C@@H](OC(C)=O)[C@H](OC(C)=O)[C@H]1OC(C)=O)C2`, for which the composite z-score in experiment [1] was 1.31; in [3], 1.3; in [4] it was -0.199; in [5], -0.502; in experiment [6], 0.0251; in experiment [7] it was -0.291. The results for the composite z-score in experiment [8], in experiment [9] and in experiment [10] were -0.152, 2.85 and 1.01, respectively. In [2], the z-score was -0.998.
Consider `COc1ccc(OC[C@@H]2CC3[C@@H](c4ccc(Br)cc4)[C@H](C)CC[C@H]3C(=O)O2)cc1` (stereo not given in full), for which the composite z-score in experiment [1] is -0.722; in experiment [3], 0.418; in experiment [4], -0.991; in experiment [5], -0.642; in experiment [6] it was -0.158; in [7], -0.367. Further, the composite z-score in [8] was -0.0003; in [9], 0.308; in experiment [10] it was 0.287. The z-score in [2] is -0.312.
Take `O=C1[C@H]2[C@H]3[C@H](O)[C@H](O)CC(=NO[C@@H]4O[C@H](CO)[C@@H](O)[C@H](O)[C@H]4O)[C@@H]3CC[C@H]2C(=O)N1C1CCCCC1`: the composite z-score was 0.578 in [1]; 0.616 in [3]; 0.159 in [4]; -0.616 in experiment [5]; 0.0101 in experiment [6]; -0.0593 in experiment [7]. The values for the composite z-score in experiment [8], in experiment [9] and in experiment [10] were -0.198, 0.0912 and 0.0069, respectively. Further, in experiment [2], the z-score was -0.0851.
For `CC(C)(C)N1C(=O)[C@H]2[C@@H]3C(=CC[C@H]2C1=O)C(=O)[C@H]1O[C@H]1[C@H]3O`, the composite z-score in [1] is -2.12; in experiment [3], 0.341; in experiment [4], -1.08; in [5], -1.48; in [6], -0.0735; in experiment [7], -0.273. The composite z-score in [8] is -0.571; in [9], -0.139; in experiment [10], -0.0321. In addition, the z-score in experiment [2] is -4.79.
